Compound activity (PubChem BioAssay)
An excerpt weighted towards active compounds, which were near 11% of everything screened.
AmpC inh detg: qHTS Inhibitors of AmpC Beta-Lactamase (assay with detergent); P00811; AmpC hydrolysis of nitrocefin, absorbance 480 nm, 0.01% Triton; Potency, µM (series often up to 114 µM), usual class: inhibitors; hit rate 0.041% among 370,000; note: nearly all actives have a fitted effect of over 25% in size
Target sequence (P00811 whole entry, looked up): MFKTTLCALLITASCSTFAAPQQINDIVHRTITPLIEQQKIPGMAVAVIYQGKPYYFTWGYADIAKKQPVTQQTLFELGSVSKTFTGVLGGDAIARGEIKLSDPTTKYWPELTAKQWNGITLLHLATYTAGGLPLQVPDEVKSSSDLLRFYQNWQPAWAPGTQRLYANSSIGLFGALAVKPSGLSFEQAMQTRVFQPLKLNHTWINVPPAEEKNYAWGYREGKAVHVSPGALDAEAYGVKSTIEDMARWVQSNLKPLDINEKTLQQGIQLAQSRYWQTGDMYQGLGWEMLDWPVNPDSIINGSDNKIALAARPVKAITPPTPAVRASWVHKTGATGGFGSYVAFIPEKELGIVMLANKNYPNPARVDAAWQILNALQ
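AmpC (5.3 nM in the dispensed reagent) in 20 mM phosphate pH 7.0 with 0.01% (detergent screen) or 0.0001% Triton X-100 was preincubated with compounds for 15 min at room temperature. Nitrocefin was then added from an 800 uM solution, and hydrolysis was followed at 480 nm.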
AMA1 RON2 block: qHTS for Inhibitors of AMA1-RON; Towards Development of Antimalarial Drug Lead: Primary Screen | AlphaScreen AMA1-biotinylated RON2 peptide binding | Potency, µM (series often up to 58.2 µM), hits mostly inhibitors | hit rate 0.2% among 360,000; note: nearly all actives have a fitted effect of over 45% in size
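AMA1 (3D7) with his tag at 25 nM final met compounds first, then biotinylated RON2 peptide at 25 nM; detection used donor plus acceptor beads, 10 µg/mL apiece, read by AlphaScreen after 30 min at room temperature.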
HCV inh: qHTS Assay for Inhibitors of Hepatitis C Virus (HCV); Huh7.5.1 HCVcc-Cre infection, luciferase reporter, 44 h; Potency, µM (top dose mostly 41.8 µM), usual class: inhibitors; hit rate 3.4% among 340,000; AID 651820, 2012
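Compounds are dispensed onto cells plated 4 h earlier at 1,000 per well, with HCVcc-Cre virus (about 0.5 moi) added next. Following 44 h of culture, luminescent signal is measured for 15 sec after 15 min with substrate at room temperature.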
Pf growth 96h: Primary qHTS for delayed death inhibitors of the malarial parasite plastid, 96 hour incubation | P. falciparum luciferase reporter growth, 96 h | Potency, µM (highest dose often 28.7 µM), most hits filed as inhibitors | hit rate 6.9% among 320,000
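Plates of compound plus infected erythrocytes (2% hematocrit, 0.05% parasitemia final) incubate 96 hours, 37 C, 5% CO2. Detection reagent added; reduced luminescence from the parasites' luciferase reporter flags inhibition.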
AmpC no deterg: qHTS Inhibitors of AmpC Beta-Lactamase (assay without detergent) | AmpC nitrocefin hydrolysis, absorbance 480 nm, 0.0001% Triton | hit rate 0.52% among 330,000 | Potency, µM (titrated, usually from 57.1 µM), actives largely listed as inhibitors | P00811; note: nearly all actives have a fitted effect of over 20% in size
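20 mM phosphate pH 7.0 + 0.01% (detergent screen) or 0.0001% Triton X-100; 5.3 nM AmpC reagent; cpd preinc 15 min RT; nitrocefin (800 uM stock) to start; A480 q20 s × 4 min; Activity was normalised to no-enzyme and no-compound control wells.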
Pf growth 48h: Primary qHTS for delayed death inhibitors of the malarial parasite plastid, 48 hour incubation. hit rate 5.9% among 310,000. Potency, µM (doses to about 28.7 µM), actives largely listed as inhibitors. P. falciparum luciferase growth in erythrocytes, 48 h. AID 504832, 2011
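Luminescence readout; reporter = integrated firefly luciferase in P. falciparum. RBC culture at 2% hematocrit, 0.1% parasitemia final, 37 C/5% CO2; decreased signal taken as growth inhibition.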
Hits are given with their value; – = inactive; ? = inconclusive; · = no result shown; [ ] = dose if it differs, or a comment. Calls come from the whole dose curve; as a rule, active = well fitted curve in the direction sought with a large enough effect; inconclusive = small, poorly fitted or top-dose-only effect, or another doubt; inactive = no such curve, though single readings can be large; an effect the other way counts as inactive or inconclusive.

SMILES	AmpC inh detg	AMA1 RON2 block	HCV inh	Pf growth 96h	AmpC no deterg	Pf growth 48h
CS(=O)(=O)N(Cc1ccccc1)c1ccccc1C(=O)Nc1ccccc1C(=O)NCc1ccco1	–	–	–	?	–	·
COc1cc(NC(=O)CN2c3cccc4cccc(c34)S2(=O)=O)cc(OC)c1OC	–	–	11µM	?	–	–
COc1cccc2c1C(=O)C=C(C)C2=O	–	–	?	15µM	–	?
CC12CCC(=O)N1C(C(=O)Nc1ccccc1N1CCOCC1)CS2 (centres undefined)	–	–	–	–	–	–
O=C(CN1CCCC1)N/N=C/c1c(O)ccc2ccccc12	–	–	7.9µM	?	–	–
Nc1c(Cl)ncnc1N/N=C/c1ccc2ccccc2n1	–	–	4µM	3.7µM	–	?
N#Cc1nc(-c2cccs2)oc1N1CCOCC1	–	–	?	–	–	?
C#CCOCCOCCOCCNc1nc(N2CCOCC2)nc(N2CCN(C(=O)[C@H](C)n3cc(CCCN=C(N)N)nn3)CC2)n1	–	–	?	–	–	–
Cc1nc(-c2ccncc2)nc(NCCNc2ncccc2C(F)(F)F)c1Cl	–	–	?	?	–	10.4µM
Cc1cccc(CNC(=O)CN2C(=O)CSc3c2c(C)nn3-c2ccccc2)c1	–	·	·	·	·	·
CCCn1nc(NC(=O)c2ccco2)c2cc3ccccc3nc21	?	–	35.5µM	?	–[2.29 µM]	–
CCOc1ccc(-c2nc(S(=O)(=O)c3ccccc3)c(NCc3cccnc3)o2)cc1	–	–	?	·	–	13.1µM
O=C(NCC(c1ccco1)N1CCc2ccccc21)C(=O)Nc1ccccc1 (centres undefined)	?	–	–	?	10µM	1.3µM
COc1ccc(NC(=O)c2oc3ccccc3c2NC(=O)c2cccc(F)c2)c(OC)c1	–	·	·	·	·	·
CCOC(=O)[C@H]1[C@H]2COc3ccc(OC)cc3[C@@H]2N2C(=O)c3cc(OC)ccc3NC(=O)[C@@]12C	?	–	–	?	–	10µM
c1ccc(CNc2nc3c(-c4ccccc4)nnn3c3ccccc23)cc1	–	·	·	·	·	·
O=C1C=CC2(C=C1)O[C@H](Cc1ccccc1)[C@@H](Cc1ccccc1)O2	·	–	2.5µM	·	·	·
CCOc1ccc(S(=O)(=O)N2CCC(C(=O)Nc3cc(S(C)(=O)=O)ccc3Cl)CC2)cc1	–	–	–	?	–	10.4µM
Cc1cc(C)n2nc(SCC(=O)c3cc(C)n(-c4cc(C)on4)c3C)nc2n1	–	–	4.5µM	·	–	?
CN(C(=O)CSc1nc(-c2ccccc2)no1)c1ccc(F)cc1	–	·	·	·	·	·
COCCn1c(-c2cc(OC)c(OC)c(OC)c2)nc2oc3ccccc3c(=O)c2c1=O	?	–	?	·	–	–
CCOc1ccc(CCNC(=O)CCc2cn(Cc3ccc(F)cc3)c3ccccc23)cc1	–	·	·	·	·	·
Cc1n[nH]c(=S)n(/N=C/c2cccs2)c1=O	–	–	–	?	–	0.93µM
CCOc1cccc(/C=C/c2ccc3cccc(O)c3n2)c1O	–	–	14µM	8.3µM	–	–[0.00184 µM]
COc1ccccc1C(c1nnnn1C(C)(C)C)N1CCCc2ccccc21 (centres undefined)	–	–	–	?	–	?
SMILES	AmpC inh detg	AMA1 RON2 block	HCV inh	Pf growth 96h	AmpC no deterg	Pf growth 48h
CCOC(=O)c1cccc(NC(=O)c2ccc3nc(Cc4ccccc4)oc3c2)c1	–	·	·	·	·	·
CCC(=O)N1CCCc2cc(S(=O)(=O)N3CCC(C(=O)NCc4ccc(F)cc4)CC3)ccc21	–	·	·	·	·	·
COc1cc(CN(C(=O)c2ccccc2F)C2CCS(=O)(=O)C2)cc(OC)c1OC (centres undefined)	–	·	·	·	·	·
C[C@H](NC(=O)[C@H](Cc1ccccc1)n1c(=O)[nH]c2ccccc2c1=O)C(=O)N1CCC(C(=O)O)CC1	–	–	–	?	–	–
CCN1CCc2c(sc(NC(=O)c3ccc(S(=O)(=O)N(CCOC)CCOC)cc3)c2C(N)=O)C1	–	·	·	·	·	·
COC(=O)c1sccc1S(=O)(=O)N(CC(=O)NCc1ccc(C)cc1)c1ccccc1	–	·	·	·	·	·
COC(=O)c1cc(S(=O)(=O)N2CCC(c3cc(OC)ccc3OC)C2)c[nH]1 (centres undefined)	–	–	6.31µM	13.1µM	–	–
CCN(CC)S(=O)(=O)c1ccc(Cl)c(NC2=NCCCCC2)c1	–	–	–	–	–	?
Cc1ccc(S(=O)(=O)N2CCCCC2)cc1C(=O)Nc1ccccn1	–	–	–	2.1µM	–	3.3µM
CSc1ccc(CCNC(=O)CCn2c(=O)c3cccn3c3cccnc32)cc1	–	·	·	·	·	·
Cc1nc(-c2ccc(S(=O)(=O)N3CCN(c4ccccc4F)CC3)cc2)co1	–	·	·	·	·	·
CC(=O)c1cccc(NS(=O)(=O)c2ccc(N/C=C/C(=O)c3ccc(F)cc3)cc2)c1	–	–	11µM	?	–	?
CCCCn1c(N)c(N(CCOC)C(=O)C(C)Oc2ccc(Cl)cc2)c(=O)[nH]c1=O (centres undefined)	–	–	–	–	–	?
CCOC(=O)[C@H]1[C@H]2COc3ccc(C)cc3[C@@H]2N2C(=O)c3cc(F)c(F)cc3NC(=O)[C@@]12C	–	–	–	?	–	12µM
CCOC(=O)Cc1csc(NC(=O)c2cccc(Cl)c2)n1	·	–	–	·	·	·
Cc1ccc(NC(=S)N/N=C/c2ccc([N+](=O)[O-])s2)cc1	?	–	?	–	–	9.3µM
Cc1nc(C)c(-c2ccc(SCC(=O)Nc3ccccc3)nn2)s1	–	–	?	?	–	–
Cc1c(Cc2ccc3c(c2)OCO3)sc(NC(=O)c2ccc3ccccc3c2)c1C(N)=O	?	–	?	–	–	–
[2H]c1c([2H])c([2H])c(C(=O)c2sc(N3CCCCCC3)nc2-c2ccccc2)c([2H])c1[2H]	–	–	22.4µM	?	–	?
O=C(c1ccccc1)N1CCCc2ccccc21	–	–	–	–	–	–
CCC(=O)N/C(=N/c1nc(C)cc(C)n1)Nc1ccc(OC)cc1	–	–	–	15µM	–	–
O=c1c2ccccc2n(Cc2cccc(Cl)c2)c(=O)n1CCc1ccccc1	–	·	·	·	·	·
NS(=O)(=O)c1ccc(NC(=O)COc2cccc3ccccc23)cc1	–	–	·	–	13µM	–
CCOC(=O)c1ccc(P(=O)(c2ccccc2)c2ccccc2)cc1	?	–	–	–	–	–
COc1ccc(NC(=O)COc2ccccc2C(=O)NCC(c2ccccc2)N(C)C)cc1Cl (centres undefined)	–	–	?	13µM	–	?
